The text below walks through data of ChEMBL document CHEMBL2218924, “A broad activity screen in support of a chemogenomic map for kinase signalling research and drug discovery” (Biochem J, 2013).

The structures appear in SMILES notation.

The target of assay [1] is T1, Serine/threonine-protein kinase TBK1 (Homo sapiens) (UniProt Q9UHD2).
T1 sequence (whole entry): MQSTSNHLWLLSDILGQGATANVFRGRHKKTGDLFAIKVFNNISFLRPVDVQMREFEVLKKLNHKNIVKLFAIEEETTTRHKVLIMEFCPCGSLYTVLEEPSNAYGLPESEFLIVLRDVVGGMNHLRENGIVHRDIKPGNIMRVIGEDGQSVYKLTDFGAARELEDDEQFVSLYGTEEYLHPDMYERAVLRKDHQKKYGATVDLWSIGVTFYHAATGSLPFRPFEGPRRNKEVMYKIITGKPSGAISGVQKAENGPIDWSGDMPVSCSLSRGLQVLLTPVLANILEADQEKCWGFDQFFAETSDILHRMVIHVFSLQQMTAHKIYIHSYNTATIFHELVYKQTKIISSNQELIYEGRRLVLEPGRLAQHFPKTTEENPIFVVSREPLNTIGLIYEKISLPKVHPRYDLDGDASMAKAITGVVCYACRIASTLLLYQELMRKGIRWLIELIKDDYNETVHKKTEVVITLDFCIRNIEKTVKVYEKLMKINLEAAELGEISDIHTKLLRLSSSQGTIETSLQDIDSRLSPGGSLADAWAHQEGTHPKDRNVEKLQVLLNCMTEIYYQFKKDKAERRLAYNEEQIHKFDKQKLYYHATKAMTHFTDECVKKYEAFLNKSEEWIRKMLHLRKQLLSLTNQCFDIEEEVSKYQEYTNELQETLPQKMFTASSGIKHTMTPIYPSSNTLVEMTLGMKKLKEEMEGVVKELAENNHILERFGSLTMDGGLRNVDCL
As to conditions: at 10 µM.

For assay [2], the target named is T2, TGF-beta receptor type-1 (Homo sapiens) (UniProt P36897).
T2 sequence (whole entry): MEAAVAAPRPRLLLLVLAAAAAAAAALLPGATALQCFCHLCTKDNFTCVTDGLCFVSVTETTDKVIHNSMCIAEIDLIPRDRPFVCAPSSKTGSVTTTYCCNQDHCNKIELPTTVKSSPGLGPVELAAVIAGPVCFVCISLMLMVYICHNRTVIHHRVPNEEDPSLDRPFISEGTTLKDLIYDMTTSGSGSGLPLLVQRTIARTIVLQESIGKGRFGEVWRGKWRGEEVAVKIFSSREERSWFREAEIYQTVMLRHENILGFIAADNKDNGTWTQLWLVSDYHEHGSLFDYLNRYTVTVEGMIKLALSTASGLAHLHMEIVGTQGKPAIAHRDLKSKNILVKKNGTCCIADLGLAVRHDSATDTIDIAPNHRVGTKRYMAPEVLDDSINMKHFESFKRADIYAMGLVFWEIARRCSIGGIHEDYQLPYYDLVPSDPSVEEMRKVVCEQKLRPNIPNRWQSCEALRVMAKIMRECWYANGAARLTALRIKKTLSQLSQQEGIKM
As to conditions: at 1 µM.

Assay [3] has as its target T2, TGF-beta receptor type-1 (Homo sapiens). As to conditions: at 10 µM.
The target in assay [4] is Insulin-like growth factor 1 receptor (Homo sapiens) (UniProt P08069). As to conditions: at 1 µM.
Insulin-like growth factor 1 receptor (Homo sapiens), sequence (P08069 31-736 limits assumed): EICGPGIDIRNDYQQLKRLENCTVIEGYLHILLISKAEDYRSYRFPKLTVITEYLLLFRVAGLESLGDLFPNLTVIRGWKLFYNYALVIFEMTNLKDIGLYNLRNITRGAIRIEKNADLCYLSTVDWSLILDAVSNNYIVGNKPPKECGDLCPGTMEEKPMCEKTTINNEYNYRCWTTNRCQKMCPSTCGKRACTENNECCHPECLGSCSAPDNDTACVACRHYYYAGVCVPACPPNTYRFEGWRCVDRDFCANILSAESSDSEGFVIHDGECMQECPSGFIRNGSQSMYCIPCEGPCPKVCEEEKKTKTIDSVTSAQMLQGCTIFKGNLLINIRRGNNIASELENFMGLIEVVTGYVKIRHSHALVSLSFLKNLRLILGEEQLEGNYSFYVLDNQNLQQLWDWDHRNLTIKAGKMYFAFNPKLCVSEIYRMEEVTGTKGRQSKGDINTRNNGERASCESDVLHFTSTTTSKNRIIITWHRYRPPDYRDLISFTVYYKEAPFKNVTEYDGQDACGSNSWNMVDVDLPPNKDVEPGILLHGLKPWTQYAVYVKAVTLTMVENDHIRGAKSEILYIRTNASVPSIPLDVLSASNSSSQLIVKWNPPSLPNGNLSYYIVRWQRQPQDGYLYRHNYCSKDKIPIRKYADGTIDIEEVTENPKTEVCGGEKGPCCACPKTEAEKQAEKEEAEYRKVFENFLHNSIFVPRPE
Insulin-like growth factor 1 receptor (Homo sapiens), sequence (P08069 741-1367 limits assumed): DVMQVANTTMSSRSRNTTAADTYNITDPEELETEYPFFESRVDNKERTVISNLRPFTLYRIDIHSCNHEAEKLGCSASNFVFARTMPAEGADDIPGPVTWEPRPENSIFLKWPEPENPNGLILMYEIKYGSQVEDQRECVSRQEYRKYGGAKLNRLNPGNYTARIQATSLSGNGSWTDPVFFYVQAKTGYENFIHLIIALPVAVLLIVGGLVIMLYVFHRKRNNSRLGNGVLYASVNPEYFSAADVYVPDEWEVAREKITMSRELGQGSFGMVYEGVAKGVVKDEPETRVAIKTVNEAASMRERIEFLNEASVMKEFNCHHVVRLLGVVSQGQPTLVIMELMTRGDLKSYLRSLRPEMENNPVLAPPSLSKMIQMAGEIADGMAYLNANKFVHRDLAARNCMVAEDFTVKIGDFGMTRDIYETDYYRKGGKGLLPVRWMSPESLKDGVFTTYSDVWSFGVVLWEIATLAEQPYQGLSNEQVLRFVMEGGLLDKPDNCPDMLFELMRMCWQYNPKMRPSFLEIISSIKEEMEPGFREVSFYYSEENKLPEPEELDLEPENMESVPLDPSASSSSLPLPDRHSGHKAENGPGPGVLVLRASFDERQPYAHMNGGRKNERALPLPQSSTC
The target is the same in assay [5]. As to conditions: at 10 µM.
For assay [6], the target named is T3, Inhibitor of nuclear factor kappa-B kinase subunit alpha (Homo sapiens) (UniProt O15111).
T3 sequence (whole entry): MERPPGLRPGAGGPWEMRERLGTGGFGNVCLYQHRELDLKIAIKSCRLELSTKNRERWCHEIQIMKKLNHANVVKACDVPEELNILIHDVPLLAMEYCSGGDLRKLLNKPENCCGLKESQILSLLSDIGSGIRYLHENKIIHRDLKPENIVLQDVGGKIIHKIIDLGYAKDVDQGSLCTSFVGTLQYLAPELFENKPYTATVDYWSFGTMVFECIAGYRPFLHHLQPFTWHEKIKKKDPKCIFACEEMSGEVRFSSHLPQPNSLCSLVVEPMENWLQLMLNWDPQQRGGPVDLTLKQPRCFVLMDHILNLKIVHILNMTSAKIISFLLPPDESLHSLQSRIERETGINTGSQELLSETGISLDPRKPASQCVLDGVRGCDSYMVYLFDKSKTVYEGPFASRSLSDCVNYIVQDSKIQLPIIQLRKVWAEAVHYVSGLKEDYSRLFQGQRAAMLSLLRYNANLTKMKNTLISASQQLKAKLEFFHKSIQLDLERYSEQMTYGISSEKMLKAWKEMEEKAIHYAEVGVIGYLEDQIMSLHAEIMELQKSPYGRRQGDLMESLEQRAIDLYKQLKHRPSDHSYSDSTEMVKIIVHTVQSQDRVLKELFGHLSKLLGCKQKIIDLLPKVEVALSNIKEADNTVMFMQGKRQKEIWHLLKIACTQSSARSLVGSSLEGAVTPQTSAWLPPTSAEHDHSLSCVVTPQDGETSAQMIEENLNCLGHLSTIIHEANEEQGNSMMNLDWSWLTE
As to conditions: at 1 µM.

Assay [7] addresses T3, Inhibitor of nuclear factor kappa-B kinase subunit alpha (Homo sapiens). As to conditions: at 10 µM.
Assay [8] concerns the target T4, Inhibitor of nuclear factor kappa-B kinase subunit beta (Homo sapiens) (UniProt O14920).
T4 sequence (whole entry): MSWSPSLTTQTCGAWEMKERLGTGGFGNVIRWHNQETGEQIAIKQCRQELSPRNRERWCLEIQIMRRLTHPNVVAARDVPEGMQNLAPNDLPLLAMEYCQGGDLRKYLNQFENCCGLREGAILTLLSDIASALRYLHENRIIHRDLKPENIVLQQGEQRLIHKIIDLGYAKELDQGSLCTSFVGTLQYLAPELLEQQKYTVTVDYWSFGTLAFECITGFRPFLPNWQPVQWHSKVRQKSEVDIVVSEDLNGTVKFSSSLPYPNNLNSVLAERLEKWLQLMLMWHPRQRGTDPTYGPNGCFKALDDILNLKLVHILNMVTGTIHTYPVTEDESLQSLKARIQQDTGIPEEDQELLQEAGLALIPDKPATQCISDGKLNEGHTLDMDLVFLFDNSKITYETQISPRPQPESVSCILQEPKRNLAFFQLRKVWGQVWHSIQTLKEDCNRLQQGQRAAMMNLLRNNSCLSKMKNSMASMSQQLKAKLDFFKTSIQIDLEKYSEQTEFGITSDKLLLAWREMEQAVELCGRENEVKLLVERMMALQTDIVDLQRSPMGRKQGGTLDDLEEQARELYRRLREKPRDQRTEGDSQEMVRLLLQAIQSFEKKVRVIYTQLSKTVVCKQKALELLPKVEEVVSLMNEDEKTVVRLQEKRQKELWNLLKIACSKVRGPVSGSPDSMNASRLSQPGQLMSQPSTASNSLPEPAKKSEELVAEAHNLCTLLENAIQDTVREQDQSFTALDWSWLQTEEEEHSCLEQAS
As to conditions: at 1 µM.

Assay [9] has as its target T4, Inhibitor of nuclear factor kappa-B kinase subunit beta (Homo sapiens). As to conditions: at 10 µM.
Assay [10] has as its target Insulin receptor (Homo sapiens) (UniProt P06213). As to conditions: at 1 µM.

Insulin receptor (Homo sapiens), sequence (P06213 28-758 limits assumed): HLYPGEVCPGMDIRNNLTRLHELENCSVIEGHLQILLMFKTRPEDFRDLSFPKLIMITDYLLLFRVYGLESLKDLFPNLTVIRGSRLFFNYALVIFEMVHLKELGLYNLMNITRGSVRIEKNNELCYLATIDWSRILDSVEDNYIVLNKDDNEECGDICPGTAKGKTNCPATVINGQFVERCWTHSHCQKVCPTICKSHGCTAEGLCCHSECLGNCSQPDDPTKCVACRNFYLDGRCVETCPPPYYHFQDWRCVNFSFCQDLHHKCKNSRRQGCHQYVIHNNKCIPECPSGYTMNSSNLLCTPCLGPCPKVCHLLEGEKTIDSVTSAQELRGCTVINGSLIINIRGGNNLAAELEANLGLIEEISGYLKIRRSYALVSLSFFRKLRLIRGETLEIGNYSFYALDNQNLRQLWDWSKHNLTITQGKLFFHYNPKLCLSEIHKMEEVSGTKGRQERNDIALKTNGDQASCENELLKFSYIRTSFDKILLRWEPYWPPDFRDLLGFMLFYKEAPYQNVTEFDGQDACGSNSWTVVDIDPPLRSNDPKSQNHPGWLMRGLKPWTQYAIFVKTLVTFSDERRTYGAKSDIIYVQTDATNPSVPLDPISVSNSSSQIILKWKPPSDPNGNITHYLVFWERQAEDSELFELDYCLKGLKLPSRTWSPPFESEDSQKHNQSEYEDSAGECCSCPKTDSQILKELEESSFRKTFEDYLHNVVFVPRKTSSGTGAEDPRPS
Insulin receptor (Homo sapiens), sequence (P06213 763-1382 limits assumed): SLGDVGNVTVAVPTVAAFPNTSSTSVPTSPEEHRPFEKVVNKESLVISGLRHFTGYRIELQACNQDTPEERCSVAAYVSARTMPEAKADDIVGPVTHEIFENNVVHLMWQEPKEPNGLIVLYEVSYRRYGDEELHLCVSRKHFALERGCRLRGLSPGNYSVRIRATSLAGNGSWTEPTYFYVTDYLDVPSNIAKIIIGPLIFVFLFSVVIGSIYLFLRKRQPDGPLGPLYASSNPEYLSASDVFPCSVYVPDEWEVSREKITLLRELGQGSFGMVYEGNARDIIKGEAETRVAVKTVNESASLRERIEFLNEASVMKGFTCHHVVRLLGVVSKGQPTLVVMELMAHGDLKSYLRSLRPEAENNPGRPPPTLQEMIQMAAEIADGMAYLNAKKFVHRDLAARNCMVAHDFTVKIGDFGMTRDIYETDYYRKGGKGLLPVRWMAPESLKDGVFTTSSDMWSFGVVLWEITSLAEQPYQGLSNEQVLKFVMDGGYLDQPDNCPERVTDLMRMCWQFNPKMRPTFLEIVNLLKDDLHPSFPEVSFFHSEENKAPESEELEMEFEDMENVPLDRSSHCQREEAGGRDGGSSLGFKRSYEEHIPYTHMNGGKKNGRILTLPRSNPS

As to `Cc1nc(-c2ccccc2)c(-c2ccncc2)o1`, the residual activity (in general, the signal under treatment as a percentage of the control signal) in [1] came out at 88%; in assay [2] it was 116%; in [3], 100%; in assay [4], 107%; in [5], 116%; in assay [6] it was 109%. The residual activity in [7] is 101%; in assay [8] it was 109%; in assay [9] it was 82%; in assay [10] it was 117%.
